# Rows were chosen to be rich in hits. Some 2.4% of all compounds tested hit in one or more screens of this group.
# D2 antag: D2 dopamine receptor (human) antagonism; P14416; 2% of 340,000 active; HEK293 TREx D2 cells, calcium flux, dopamine EC80; AID 485344; inhibition, % at 10 µM; in the data active = inhibition above about 30%; inactive = below that, where a call was filed
# Target sequence (P14416 whole entry, looked up): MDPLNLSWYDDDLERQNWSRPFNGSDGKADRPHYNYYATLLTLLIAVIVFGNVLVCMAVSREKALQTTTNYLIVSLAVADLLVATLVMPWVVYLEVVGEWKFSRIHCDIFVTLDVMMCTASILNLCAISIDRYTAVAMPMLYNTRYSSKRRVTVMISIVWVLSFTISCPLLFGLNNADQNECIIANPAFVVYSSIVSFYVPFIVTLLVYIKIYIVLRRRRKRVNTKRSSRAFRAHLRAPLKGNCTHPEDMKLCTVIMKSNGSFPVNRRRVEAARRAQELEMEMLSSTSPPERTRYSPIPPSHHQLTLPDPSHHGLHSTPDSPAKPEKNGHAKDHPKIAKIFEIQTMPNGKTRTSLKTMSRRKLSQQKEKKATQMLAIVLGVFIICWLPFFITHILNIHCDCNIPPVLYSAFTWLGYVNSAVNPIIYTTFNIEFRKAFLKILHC
#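 In this primary screen, negative modulation is detected by tracking calcium flux after an EC80 dopamine challenge in inducible HEK293 T-REx D2 cells preexposed to test compound for 180 s.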
# D2 ag-1: activates the human D2 dopamine receptor | P14416 | DiscoveRx PathHunter D2 beta-arrestin, luminescence, 90 min; 100% = 57 uM dopamine signal | activation, % (no concentration beside the values) | 0.084% of 360,000 active | AID 624465; in the data active = activation above about 40%; inconclusive = between about 15% and that limit
#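 DiscoveRx PathHunter D2 beta-arrestin cells (2,100/well) attached overnight, then compound-stimulated 90 min at 37 C in HBSS/10 mM HEPES/0.1% Tween-20 buffer; beta-galactosidase complementation read by luminescence after 1 h at ambient temperature. Dopamine 57 uM final (EC100) as control.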
# D2 PAM-1: human D2 receptor positive allosteric modulation; P14416; DiscoveRx D2 beta-arrestin cells, luminescence, 90 min; 100% = 57 uM dopamine signal; potentiation, % (test concentration not listed); 0.23% of 360,000 active; AID 624464; in the data active = potentiation above about 50%; inconclusive = mostly about 30% to 49%
#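 D2 cells co-treated with compound plus 50 nM dopamine (EC20) for 90 min at 37 deg C to detect potentiation. Beta-arrestin recruitment was read as enzyme-fragment luminescence after 1 h at ambient temperature. Full response was set by 57 uM dopamine.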
# D2 PAM-2: D2 dopamine receptor (human) potentiation; potentiation, % at 10 µM; P14416; 0.34% of 340,000 active; HEK293 T-REx D2, calcium flux, EC20 dopamine potentiation;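 active = potentiation over 3 SD above the plate norm, cut at about 30% in these data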
#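 Potentiation of an EC20 dopamine calcium response measured kinetically over 180 s, after a preceding 180 s compound-only read flagging agonists. Cells: inducible Hek293 Trex D2 line, 4000/well, cultured overnight at 30 C before dye loading.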
# D2 ag-2: activates the human D2 dopamine receptor; P14416; HEK293 T-REx D2 cells, calcium flux agonist mode; activation, % at 2 µM; 0.53% of 340,000 active; AID 485358;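 active = activation over 3 SD above normal in the single-dose calcium agonist read, cut at about 30% in these data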
#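 Tetracycline-induced HEK293 Trex cells with D2 receptor force-coupled to calcium signaling, plated overnight at 30 C and loaded with no-wash calcium dye. Calcium flux read kinetically for 180 s after compound addition; responses flag agonists.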
# D3 ag: confirmation of human D3 dopamine receptor agonists, beta-arrestin | Potency, µM (doses to about 76.9 µM), actives largely listed as activators | shares compounds with D2 ag-2 | DiscoveRx D3 beta-arrestin cells, luminescence, 90 min | AID 720506 | 4% of 2,300 active; also: nearly all actives have a fitted effect of over 70% in size
# D2 ag-3: counter-screen for D3 agonists: human D2 dopamine receptor agonism. shares compounds with D2 ag-2. DiscoveRx PathHunter D2 beta-arrestin, luminescence, 90 min; response scale: percent relative to full dopamine signal. Potency, µM (highest dose often 76.9 µM), most hits filed as activators. 5.9% of 2,300 active. AID 720507; also: nearly all actives have a fitted effect of over 70% in size
# Numbers stand for hits; – = inactive; ? = inconclusive; · = not tested or not shown. Unless noted, calls follow the shape of the dose curve; as a rule, active = well fitted activation curve with a large enough effect; inconclusive = small, poorly fitted or top-dose-only effect; inactive = flat fitted curve, though single readings scatter.
SMILES,D2 antag,D2 ag-1,D2 PAM-1,D2 PAM-2,D2 ag-2,D3 ag,D2 ag-3
C/C(=N\Nc1nc(C)cc(=O)[nH]1)C1CC1,–,–,–,–,–,·,·
Cc1ccc(C(=O)CCC(=O)NNC(=O)c2ccccc2O)cc1,–,–,–,–,–,–,–
CCn1c(N2CCN(S(=O)(=O)c3ccccc3)CC2)nc2ccccc21,–,?,–,–,–,?,–
O=C(NCCN1CCN(c2ccccc2)CC1)Nc1cccc(Cl)c1,73,?,–,–,75,?,–
Clc1ncc(CN2CCN(c3ccccc3)CC2)s1,83.7,47.5,–,–,74.7,?,5.01µM
O=C(NCCS(=O)(=O)N1CCN(c2ccccc2F)CC1)c1ccco1,–,–,–,–,–,·,·
CC(=O)N1CCC(N2CCN(c3ccccc3F)CC2)CC1,71,41,–,–,75,?,?
Cc1cc(=O)[nH]c2nnc(SCc3cccc(C(F)(F)F)c3)n12,·,·,·,–,–,·,·
C=CCN1C(=S)CC(c2ccccc2)=Nc2ccccc21,–,–,–,–,–,·,·
O=C(N/C(=C/c1ccc(F)cc1)C(=O)N1CCOCC1)c1ccccc1,–,–,–,–,–,–,–
O=C(NNS(=O)(=O)c1ccc(Cl)cc1)c1sccc1-n1cccc1,·,–,–,·,·,·,·
O=C(CCN1CCN(c2ccccc2F)CC1)Nc1cccc(F)c1,80,–,–,–,81,?,?
COc1ccc(S(=O)(=O)/N=C2/C=CC(=O)C(C)=C2C)cc1,–,–,–,–,–,·,·
O=C(NC12CC3CC(CC(C3)C1)C2)C1CCCN1C(=O)NC1CCCCC1 (configuration not stated),–,–,–,–,–,·,·
CC(NC(=O)C(=O)N1CCOCC1)C(c1cccs1)N1CCN(c2ccccc2)CC1 (configuration not stated),–,–,–,–,44,–,–
COc1ccccc1C(=O)NCCN1CCN(c2ccccc2)CC1,82.5,?,?,–,71.9,?,?
CCc1nc2c(OCc3ccc(Cl)cc3)cccn2c1N(C)C(=O)c1ccncc1,·,–,–,·,·,·,·
CCn1cc(C(=O)Nc2cccc(Cl)c2)c2cc(OC)c(OC)cc2c1=O,·,·,·,–,–,·,·
CCCOc1ccc(C(=O)N2CCN(c3ccc(N)cc3Cl)CC2)cc1,–,–,–,–,30.9,–,–
Cc1ccc(NC(=O)NCCN2CCN(c3ccccc3)CC2)cc1Cl,65,–,–,–,66,–,?
COc1cccc(CNC(=O)CCn2c(=O)c3cccn3c3ccc(F)cc32)c1OC,·,·,·,–,–,·,·
COc1ccc(C(=O)NNC(=O)Cc2ccc([N+](=O)[O-])cc2)cc1,–,–,–,–,42,–,–
N/C(=N\N=C/c1ccc(Br)cc1)N/N=C\c1ccc(Br)cc1,–,–,–,–,–,·,·
OCCN1CCN(c2ncnc3sc4c(c23)CCCC4)CC1,–,–,–,–,–,·,·
CCOC(=O)C1(Cc2cccc(F)c2)CCN(CCCn2cccn2)CC1,–,–,–,–,42.5,–,–
SMILES,D2 antag,D2 ag-1,D2 PAM-1,D2 PAM-2,D2 ag-2,D3 ag,D2 ag-3
Fc1ccccc1N1CCN(Cc2cnc(Cl)s2)CC1,·,52.4,?,·,·,?,3.16µM
COc1ccc(Nc2ncc(C(=O)Nc3cccc(Cl)c3)c3ccccc23)cc1,·,·,·,–,–,·,·
CC(C)(O)[C@@H]1CC(=O)[C@]2(C)[C@H](CC[C@@]3(C)[C@H](c4ccoc4)OC(=O)[C@H]4O[C@]432)[C@@]1(C)/C=C\C(=O)O,–,–,–,–,–,·,·
Cc1ccc(C(=O)NCc2cccnc2)cc1S(=O)(=O)N1CCCCCC1,–,–,–,–,–,·,·
N=c1c(C(=O)NCC2CCCO2)cc2c(=O)n3ccccc3nc2n1CCCO (configuration not stated),·,·,·,–,–,·,·
O=C(O)C1CCCC2CN3CCc4c([nH]c5ccccc45)C3C(O)C21 (configuration not stated),57.1,?,–,–,–,–,?
COc1cc(CN2CCC(C(=O)N3CCN(c4ccccc4F)CC3)CC2)cc(OC)c1O,34,–,–,–,–,–,–
Cc1ccc(S(=O)(=O)N2CCN(C(=O)COC(=O)c3ccc([N+](=O)[O-])o3)CC2)c(C)c1,–,–,–,–,–,–,–
O=C(C1CCCN(S(=O)(=O)c2cccc3cccnc23)C1)N1CCN(c2ccccc2F)CC1 (configuration not stated),37,–,–,–,–,–,?
CCC(=O)N1CCc2cc(S(=O)(=O)N3CCCCCC3)ccc21,31,–,–,–,37,–,–
COc1ccc(C)cc1NC(=O)c1cc2c(=O)n3ccccc3nc2n1C,–,–,–,–,–,·,·
Clc1cccc(OCCN2CCN(CCOc3cccc(Cl)c3)CC2)c1,92.6,?,–,–,74.0,?,–
CC(COc1ccccc1)N(CCCl)Cc1ccccc1 (configuration not stated),60.9,–,–,–,90.3,–,–
CC1CC(C)CN(CCCNC(=O)CN2C(=O)CSc3ccc(S(=O)(=O)N4CCOCC4)cc32)C1 (configuration not stated),40.2,–,–,–,–,–,–
Nc1nc(CN2CCN(c3ccccn3)CC2)nc(Nc2ccc(Cl)cc2)n1,73.8,41.2,55.7,–,90.4,–,17.8µM
CC[n+]1c(-c2ccccc2)csc1Nc1c(C)n(C)n(-c2ccccc2)c1=O,–,–,–,–,49.7,–,–
Cc1cc(C)n(S(=O)(=O)c2cc(C(=O)O)c(Cl)cc2Cl)n1,–,–,–,·,–,·,·
COc1ccc2c(c1)CC(C1(O)C(=O)Nc3ccccc31)C2=O (configuration not stated),–,–,–,–,–,·,·
CC(=O)C(Cc1ccccc1)NC(=O)CN1CCc2ccccc2C1 (configuration not stated),–,–,–,–,–,·,·
CCn1c(=O)cc(SCC(=O)NCCN2CCN(Cc3ccccc3)CC2)c2ccccc21,–,–,–,–,44.4,–,–
COc1ccc2ccccc2c1CN1CCN(C(=O)c2ccco2)CC1,89,58,–,–,69,?,25µM
COc1ccc(-n2nc([N+](=O)[O-])c(=NCCCN3CCCC3=O)n2O)cc1,–,–,–,–,–,·,·
CC(C)Oc1ccc(C2c3c(oc4ccccc4c3=O)C(=O)N2CCCN2CCOCC2)cc1 (configuration not stated),–,–,–,–,–,·,·
COc1ccccc1NC(=O)c1ccc(NC(=O)Cc2n[nH]c(=O)c3ccccc23)cc1,·,–,–,·,·,·,·

# Screening results (PubChem)
